Here are results for 25 compounds from PubChem BioAssay (NCATS).

Records with an inconclusive call do not appear. Activity calls are given as the source filed them. Unless noted, calls come from the whole dose curve; as a rule, active = well fitted curve in the direction sought with a large enough effect; inconclusive = small, poorly fitted or top-dose-only effect, or another doubt; inactive = no such curve, though single readings can be large; an effect the other way counts as inactive or inconclusive.

Chain of phosphoglycerate mutase (Leishmania major) (Q4Q090 1-553): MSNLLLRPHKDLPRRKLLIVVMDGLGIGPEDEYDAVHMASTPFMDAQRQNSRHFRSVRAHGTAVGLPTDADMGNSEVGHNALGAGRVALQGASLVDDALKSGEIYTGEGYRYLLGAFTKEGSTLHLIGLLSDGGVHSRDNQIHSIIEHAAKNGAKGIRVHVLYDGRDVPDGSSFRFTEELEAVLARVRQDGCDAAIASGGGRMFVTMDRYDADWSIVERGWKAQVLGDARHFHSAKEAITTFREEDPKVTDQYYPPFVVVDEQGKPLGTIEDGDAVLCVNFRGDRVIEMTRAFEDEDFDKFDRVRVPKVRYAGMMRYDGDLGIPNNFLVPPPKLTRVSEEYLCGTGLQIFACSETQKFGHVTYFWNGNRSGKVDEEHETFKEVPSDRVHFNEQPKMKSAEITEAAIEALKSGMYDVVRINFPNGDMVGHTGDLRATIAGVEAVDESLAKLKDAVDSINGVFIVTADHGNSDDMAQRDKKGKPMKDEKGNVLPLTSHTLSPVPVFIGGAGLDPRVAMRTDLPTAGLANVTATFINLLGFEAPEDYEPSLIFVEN
Chain of Phosphoglycerate kinase, glycosomal (Trypanosoma brucei brucei) (P07378 whole entry, looked up): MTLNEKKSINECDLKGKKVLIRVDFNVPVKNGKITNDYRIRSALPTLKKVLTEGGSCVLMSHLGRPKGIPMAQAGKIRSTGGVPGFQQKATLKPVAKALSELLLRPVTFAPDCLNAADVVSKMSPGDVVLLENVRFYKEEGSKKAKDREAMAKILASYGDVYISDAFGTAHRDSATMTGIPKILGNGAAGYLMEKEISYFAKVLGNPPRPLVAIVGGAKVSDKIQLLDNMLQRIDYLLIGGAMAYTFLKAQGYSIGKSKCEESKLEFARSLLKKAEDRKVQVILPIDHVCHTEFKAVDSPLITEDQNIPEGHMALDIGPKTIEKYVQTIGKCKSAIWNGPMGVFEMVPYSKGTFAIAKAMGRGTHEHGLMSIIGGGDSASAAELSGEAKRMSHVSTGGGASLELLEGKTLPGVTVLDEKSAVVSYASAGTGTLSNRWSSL
Chain of Peptidyl-prolyl cis-trans isomerase NIMA-interacting 1 (Homo sapiens) (Q13526 whole entry, looked up): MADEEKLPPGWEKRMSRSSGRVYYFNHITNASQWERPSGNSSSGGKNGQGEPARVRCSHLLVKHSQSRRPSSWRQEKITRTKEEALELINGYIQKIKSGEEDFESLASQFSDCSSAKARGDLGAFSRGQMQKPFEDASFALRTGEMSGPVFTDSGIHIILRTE

Test system in the first assay: not listed separately
The assay can be described thus: Validation screen for small molecules that induce DNA re-replication in SW480 colon adenocarcinoma cells (AID 504364). As to conditions: DNA re-replication phenotype (high-content imaging); series mostly up to 46.1 µM. A digest of the protocol:
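Image-based qHTS: compounds were incubated with SW480 cells for 48 hr, nuclei stained with Hoechst, and per-nucleus fluorescence intensity scanned to flag cells with excess DNA content.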
As to `Nc1nc2c(ncn2COCCO)c(=O)[nH]1`, the call was inactive.

Take `CCOC(=O)C1=C[C@]2(CC)CCCN3CCc4c(n1c1ccccc41)[C@@H]32`: the compound was classed as inactive.

For `CNC[C@H](O)c1cccc(O)c1`, the result was inactive.

On to `Cc1ccc(N(CC2=NCCN2)c2cccc(O)c2)cc1`, for which the outcome was inactive.

On to `NC(=O)c1cnccn1`, for which the call was inactive.

For `O=c1[nH]cnc2[nH]ncc12`, the compound was classed as inactive.

For `Cc1[nH]c(=O)c(C#N)cc1-c1ccc2nccn2c1`, the outcome was inactive.

For `CC(C)NCC(O)COc1ccc(COCCOC(C)C)cc1` (stereo unspecified), the outcome was inactive.

Turning to `Nc1nc2ccc(OC(F)(F)F)cc2s1`, the outcome was inactive.

For the compound `Cc1oncc1C(=O)Nc1ccc(C(F)(F)F)cc1`, the call was inactive.

Consider `CN1CCN(CCCN2c3ccccc3Sc3ccc(C(F)(F)F)cc32)CC1`, for which the call was inactive.

Consider `CCn1cc(C(=O)O)c(=O)c2cc(F)c(N3CCNC(C)C3)c(F)c21` (stereo unspecified), for which the compound was called inactive.

Turning to `CCCCNc1cc(C(=O)O)cc(S(N)(=O)=O)c1Oc1ccccc1`, the compound was called inactive.

Turning to `NNCCc1ccccc1`, the call was inactive.

With `CC(=O)Oc1ccccc1C(=O)O`, the outcome was inactive.

As for `NC[C@H](O)c1ccc(O)c(O)c1`, the call was inactive.

Turning to `Cc1cn[nH]c1`, the result was inactive.

On to `CCCC(CCC)C(=O)O`, for which the outcome was inactive.

A further assay concerns the target Peptidyl-prolyl cis-trans isomerase NIMA-interacting 1 (Homo sapiens) (UniProt Q13526). Briefly: qHTS Validation Assay to Find Inhibitors of Pin1 (AID 504536; active = well fitted inhibition curve with a large enough effect in the polarisation, with a control signal flat, not every such curve was filed as active; the % refers to the polarisation). The settings on record: Pin1 fluorescence polarization peptide binding assay; series mostly up to 57.5 µM. A digest of the protocol:
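Fluorescence polarization competition: compounds (titration) displace HiFluor-488-labeled Pin1-1b peptide from Pin1 (0.3 uM final) in pH 7.5 HEPES buffer with DTT, 10 min at room temperature; %Activity normalized to no-enzyme wells, curves fitted.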
`Nc1nc2c(ncn2COCCO)c(=O)[nH]1`: the compound was called inactive.

Turning to `CCOC(=O)C1=C[C@]2(CC)CCCN3CCc4c(n1c1ccccc41)[C@@H]32`, the call was inactive.

As to `C[C@]12CCC(=O)C=C1CC[C@@H]1[C@@H]2[C@@H](O)C[C@@]2(C)[C@H]1CC[C@]2(O)C(=O)CO`, the call was inactive.

Turning to `CNC[C@H](O)c1cccc(O)c1`, the outcome was inactive.

Regarding `OC(CCN1CCCCC1)(c1ccccc1)C1CC2C=CC1C2` (stereo unspecified), the compound was classed as inactive.

`Cc1ccc(N(CC2=NCCN2)c2cccc(O)c2)cc1`: the call was inactive.

Consider `NC(=O)c1cnccn1`, for which the outcome was inactive.

Take `O=c1[nH]cnc2[nH]ncc12`: the compound was called inactive.

In the case of `Cc1[nH]c(=O)c(C#N)cc1-c1ccc2nccn2c1`, the compound was called inactive.

For the compound `CC(C)NCC(O)COc1ccc(COCCOC(C)C)cc1` (stereo unspecified), the outcome was inactive.

On to `Nc1nc2ccc(OC(F)(F)F)cc2s1`, for which the compound was called inactive.

In the case of `Cc1cccc(-c2[nH]c(C(C)(C)C)nc2-c2ccc3nccnc3c2)n1`, the call was inactive.

As to `CCOC(=O)N1CCC(=C2c3ccc(Cl)cc3CCc3cccnc32)CC1`, the result was inactive.

Consider `O=C(Nc1nc2ccccc2n1CCN1CCOCC1)c1cccc([N+](=O)[O-])c1`, for which the compound was called inactive.

Regarding `Cc1oncc1C(=O)Nc1ccc(C(F)(F)F)cc1`, the compound was classed as inactive.

`Nc1ncnc2nc(-c3ccc(N4CCOCC4)nc3)cc(-c3cccc(Br)c3)c12`: the call was inactive.

Consider `CN1CCN(CCCN2c3ccccc3Sc3ccc(C(F)(F)F)cc32)CC1`, for which the compound was called inactive.

`CCCCNc1cc(C(=O)O)cc(S(N)(=O)=O)c1Oc1ccccc1`: the result was inactive.

In the case of `NNCCc1ccccc1`, the compound was classed as inactive.

On to `CC(=O)Oc1ccccc1C(=O)O`, for which the call was inactive.

As to `NC[C@H](O)c1ccc(O)c(O)c1`, the outcome was inactive.

In the case of `Cc1cn[nH]c1`, the compound was classed as inactive.

As for `O=C(O)COCCN1CCN(C(c2ccccc2)c2ccc(Cl)cc2)CC1` (stereo unspecified), the outcome was inactive.

As to `CCCC(CCC)C(=O)O`, the compound was called inactive.

The next assay has as its target Phosphoglycerate kinase, glycosomal (Trypanosoma brucei brucei) (UniProt P07378). Briefly: qHTS Validation Assay to Find Inhibitors of Phosphoglycerate Kinase (AID 504547). As to conditions: enzymatic PGK inhibition, coupled luminescence read-out; series mostly up to 57.5 µM. A digest of the protocol: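 In TEA buffer (100mM, pH 7.6) containing 5mM MgCl2 and 0.01% Tween-20, the GAPDH-coupled PGK reaction proceeded for 60 minutes at room temperature before a single luminescence reading using Kinase-Glo Plus.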
For orientation: Quantitative high-throughput screening tests each substance at several concentrations.
With `Nc1nc2c(ncn2COCCO)c(=O)[nH]1`, the result was inactive.

Take `CCOC(=O)C1=C[C@]2(CC)CCCN3CCc4c(n1c1ccccc41)[C@@H]32`: the result was inactive.

For `C[C@]12CCC(=O)C=C1CC[C@@H]1[C@@H]2[C@@H](O)C[C@@]2(C)[C@H]1CC[C@]2(O)C(=O)CO`, the result was inactive.

On to `CNC[C@H](O)c1cccc(O)c1`, for which the outcome was inactive.

Turning to `OC(CCN1CCCCC1)(c1ccccc1)C1CC2C=CC1C2` (stereo unspecified), the result was inactive.

Regarding `Cc1ccc(N(CC2=NCCN2)c2cccc(O)c2)cc1`, the result was inactive.

On to `NC(=O)c1cnccn1`, for which the outcome was inactive.

For the compound `O=c1[nH]cnc2[nH]ncc12`, the outcome was inactive.

With `Cc1[nH]c(=O)c(C#N)cc1-c1ccc2nccn2c1`, the outcome was inactive.

On to `CC(C)NCC(O)COc1ccc(COCCOC(C)C)cc1` (stereo unspecified), for which the outcome was inactive.

Take `Nc1nc2ccc(OC(F)(F)F)cc2s1`: the result was inactive.

With `Cc1cccc(-c2[nH]c(C(C)(C)C)nc2-c2ccc3nccnc3c2)n1`, the outcome was inactive.

Turning to `CCOC(=O)N1CCC(=C2c3ccc(Cl)cc3CCc3cccnc32)CC1`, the result was inactive.

Consider `O=C(Nc1nc2ccccc2n1CCN1CCOCC1)c1cccc([N+](=O)[O-])c1`, for which the result was inactive.

On to `Cc1oncc1C(=O)Nc1ccc(C(F)(F)F)cc1`, for which the outcome was inactive.

Take `Nc1ncnc2nc(-c3ccc(N4CCOCC4)nc3)cc(-c3cccc(Br)c3)c12`: the outcome was inactive.

Take `CN1CCN(CCCN2c3ccccc3Sc3ccc(C(F)(F)F)cc32)CC1`: the outcome was inactive.

On to `CCn1cc(C(=O)O)c(=O)c2cc(F)c(N3CCNC(C)C3)c(F)c21` (stereo unspecified), for which the result was inactive.

With `CCCCNc1cc(C(=O)O)cc(S(N)(=O)=O)c1Oc1ccccc1`, the result was inactive.

For the compound `NNCCc1ccccc1`, the outcome was inactive.

On to `CC(=O)Oc1ccccc1C(=O)O`, for which the result was inactive.

On to `Cc1cn[nH]c1`, for which the outcome was inactive.

In the case of `O=C(O)COCCN1CCN(C(c2ccccc2)c2ccc(Cl)cc2)CC1` (stereo unspecified), the result was inactive.

As for `CCCC(CCC)C(=O)O`, the outcome was inactive.

A further assay has as its target phosphoglycerate mutase (Leishmania major) (UniProt Q4Q090). Briefly: qHTS Validation Assay to Find Inhibitors of Phosphoglycerate Mutase (AID 504548).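 Note: end-point luminescence from Kinase-GloPlus after the PGAM reaction.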 The settings on record: biochemical enzyme activity; series mostly up to 57.5 µM. The essentials: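 Inhibition of L. major PGAM was assessed by Kinase-GloPlus luminescence following a 45-minute room-temperature reaction with enzyme at 1.25nM final.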
Take `Nc1nc2c(ncn2COCCO)c(=O)[nH]1`: the compound was called inactive.

On to `CCOC(=O)C1=C[C@]2(CC)CCCN3CCc4c(n1c1ccccc41)[C@@H]32`, for which the compound was called inactive.

For the compound `C[C@]12CCC(=O)C=C1CC[C@@H]1[C@@H]2[C@@H](O)C[C@@]2(C)[C@H]1CC[C@]2(O)C(=O)CO`, the outcome was inactive.

`CNC[C@H](O)c1cccc(O)c1`: the outcome was inactive.

`OC(CCN1CCCCC1)(c1ccccc1)C1CC2C=CC1C2` (stereo unspecified): the compound was classed as inactive.

In the case of `Cc1ccc(N(CC2=NCCN2)c2cccc(O)c2)cc1`, the outcome was inactive.

`NC(=O)c1cnccn1`: the result was inactive.

Regarding `O=c1[nH]cnc2[nH]ncc12`, the call was inactive.

With `Cc1[nH]c(=O)c(C#N)cc1-c1ccc2nccn2c1`, the outcome was inactive.

Turning to `CC(C)NCC(O)COc1ccc(COCCOC(C)C)cc1` (stereo unspecified), the compound was classed as inactive.

Take `Nc1nc2ccc(OC(F)(F)F)cc2s1`: the compound was called inactive.

Turning to `Cc1cccc(-c2[nH]c(C(C)(C)C)nc2-c2ccc3nccnc3c2)n1`, the compound was called inactive.

With `CCOC(=O)N1CCC(=C2c3ccc(Cl)cc3CCc3cccnc32)CC1`, the call was inactive.

`O=C(Nc1nc2ccccc2n1CCN1CCOCC1)c1cccc([N+](=O)[O-])c1`: the compound was classed as inactive.

In the case of `Cc1oncc1C(=O)Nc1ccc(C(F)(F)F)cc1`, the result was inactive.

Turning to `Nc1ncnc2nc(-c3ccc(N4CCOCC4)nc3)cc(-c3cccc(Br)c3)c12`, the compound was classed as inactive.

Regarding `CN1CCN(CCCN2c3ccccc3Sc3ccc(C(F)(F)F)cc32)CC1`, the compound was called inactive.

On to `CCn1cc(C(=O)O)c(=O)c2cc(F)c(N3CCNC(C)C3)c(F)c21` (stereo unspecified), for which the call was inactive.

For `CCCCNc1cc(C(=O)O)cc(S(N)(=O)=O)c1Oc1ccccc1`, the compound was called inactive.

Consider `NNCCc1ccccc1`, for which the compound was called inactive.

As for `CC(=O)Oc1ccccc1C(=O)O`, the compound was classed as inactive.

On to `NC[C@H](O)c1ccc(O)c(O)c1`, for which the result was inactive.

For `Cc1cn[nH]c1`, the outcome was inactive.

For `O=C(O)COCCN1CCN(C(c2ccccc2)c2ccc(Cl)cc2)CC1` (stereo unspecified), the result was inactive.

Regarding `CCCC(CCC)C(=O)O`, the outcome was inactive.
